Source: PubChem BioAssay
Compounds with a hit are over-represented: about 13% of the library has one in this group of screens.
USP17 block – inhibitors of human USP17 deubiquitinase; A8MUK1; purified USP17, Ub-rhodamine cleavage fluorescence, 3 h; inhibition, % at 50 µM; hit rate 6.5% among 47,000; AID 1645855
USP8 block – inhibitors of human USP8 deubiquitinase; purified USP8, Ub-rhodamine cleavage fluorescence, 30 min; inhibition, % at 20 µM; hit rate 4.2% among 47,000
USP28 inh – human USP28 deubiquitinase inhibition. inhibition, % at 25 µM. hit rate 3% among 47,000. AID 1645857. Q96RU2. purified USP28, Ub-rhodamine cleavage fluorescence, 30 min
USP30 block – blocks human USP30 ubiquitin-rhodamine cleavage; Q70CQ3; inhibition, % at 25 µM; AID 1645860; purified USP30, Ub-rhodamine cleavage fluorescence; hit rate 5.3% among 47,000
Target sequence (Q70CQ3 whole entry, looked up): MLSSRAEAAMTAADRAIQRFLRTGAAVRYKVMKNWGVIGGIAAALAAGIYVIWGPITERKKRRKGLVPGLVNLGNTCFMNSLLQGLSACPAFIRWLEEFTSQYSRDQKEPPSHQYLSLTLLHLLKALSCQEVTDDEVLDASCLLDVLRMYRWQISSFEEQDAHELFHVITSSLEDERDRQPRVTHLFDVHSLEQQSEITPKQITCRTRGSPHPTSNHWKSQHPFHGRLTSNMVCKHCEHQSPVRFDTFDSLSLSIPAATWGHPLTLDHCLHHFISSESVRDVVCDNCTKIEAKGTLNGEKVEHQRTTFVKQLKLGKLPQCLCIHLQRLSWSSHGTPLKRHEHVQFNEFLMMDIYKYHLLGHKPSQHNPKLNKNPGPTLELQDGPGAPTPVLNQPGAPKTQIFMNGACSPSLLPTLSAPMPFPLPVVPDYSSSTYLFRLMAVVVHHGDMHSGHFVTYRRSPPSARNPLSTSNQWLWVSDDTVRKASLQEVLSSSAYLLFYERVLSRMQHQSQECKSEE
The depositor's hits bear a star; i = inactive; x = not tested or not shown. Rule as the data show it: active = inhibition above about 30%; inactive = the rest.

SMILES | USP17 block | USP8 block | USP28 inh | USP30 block
CC(=O)Nc1nsc(N2CCC(C(=O)NCc3ccccc3Cl)CC2)n1 | 4.5 | -0.7 | 9.0 | 7.3
Cn1c(=O)[nH]c2cc(-c3noc(C4CC(=O)N(c5ccccc5)C4)n3)ccc21 (configuration not stated) | 32.1* | -13.8 | -8.9 | -10.9
COc1ccccc1-n1c(-c2ccc(F)cc2)cn2c3c(=O)n(C)c(=O)n(C)c3nc12 | -10.6 | -10.2 | -8.4 | -25.2
Cc1ccc(S(=O)(=O)Nc2ccc(S(=O)(=O)Nc3ccc(F)cc3)cc2)cc1 | 6.2 | 10.8 | 13.2 | 9.3
COc1cc(CO)cc2c1C(=O)c1c(O)cc(O)cc1C2=O | 7.7 | 4.5 | 6.0 | 29.5
CN(C)C1CCN(Cc2ccc(N3CCN(C(=O)c4ccc5c(c4)CCO5)CC3)nc2)CC1 | -8.4 | 5.7 | -12.7 | -29.9
CCCCNc1ncnc2c1sc1nc(CCCC)c3c(c12)CC(C)(C)OC3 | 44.9* | 6.6 | -4.2 | 14.2
Cc1[nH]c2ccccc2c1C(=O)COc1ncnc2sc(C)c(C)c12 | -40.4 | -12.5 | -23.3 | -93.0
O=C(CSc1nnc(Cc2ccccc2)n1Cc1ccccc1)N1CCOCC1 | -6.7 | -19.6 | -8.7 | -1.4
Cc1cc(NCc2ccc3c(c2)OCO3)n2nnnc2n1 | 7.6 | -15.2 | 2.1 | 0.7
Cc1c(Cl)cccc1NC(=O)CSc1nc2cn(C)nc2c(=O)n1CC1CC1 | 20.4 | 42.7* | 13.5 | 27.1
O=C1C(NS(=O)(=O)c2ccccc2)CCN1c1ccc(F)cc1 (configuration not stated) | 5.2 | 1.7 | 8.3 | 12.3
COc1ccc(CNC(=O)c2ccccc2NC(=O)c2ccc(F)cc2)cc1 | x | 18.8 | 12.9 | 13.5
CCOc1ccsc1NC(=O)Nc1cccc(C(F)(F)F)c1 | -35.3 | -152.9 | -54.3 | -176.5
O=C(CNC(=O)c1cc2ccccc2o1)Nc1ccc2c(c1)OCCO2 | 63.4* | 6.1 | 56.2* | 24.6
CCc1ccc(NC(=O)CSc2ccc(N3CCC(C(=O)NC4CC4)CC3)nn2)cc1 | 62.0* | 80.6* | 67.0* | 62.1*
COc1cccc(NC(=O)Cn2c(COc3ccccc3)nc3ccccc32)c1 | 62.9* | 15.1 | 1.9 | 27.5
Cc1ncc(CO)c2c1Oc1nc(-c3cccc(Cl)c3)nc(SCC(=O)N3CCCCC3)c1C2 | 82.3* | 49.9* | 18.6 | -1.3
O=C(Cn1c(=O)n(-c2ccc(CC(=O)NC3CCCC3)cc2)c(=O)c2ccccc21)NCc1ccco1 | -23.9 | -14.2 | -8.7 | -40.6
Cc1ccc2c(=O)c3c([nH]c2c1C)CCN(CC(=O)NCc1ccccc1)C3 | 72.3* | -5.9 | 18.1 | 40.1*
COc1cc(C)cc2c1C(=O)c1c(cc(O)c(Cl)c1O)C2=O | 73.9* | -18.2 | 79.8* | 6.8
COc1ccc(Cc2nnc(Nc3ccccc3)[nH]c2=O)cc1 | 7.8 | 50.5* | 10.5 | 7.6
Cc1ccc(-n2c(=O)[nH]c3c(C(N)=O)nc(-c4cccnc4)nc32)cc1 | 34.2* | 6.9 | 18.5 | 33.6*
COc1ccc(NC(=O)c2ncoc2-c2cccs2)c(OC)c1 | 46.4* | 2.8 | -5.6 | 9.0
Cc1cccn2c(=O)c3cc(C(=O)Nc4ccc5c(c4)OCCO5)n(Cc4ccccc4)c3nc12 | 1.2 | 16.2 | -0.7 | -12.8
SMILES | USP17 block | USP8 block | USP28 inh | USP30 block
SC(COCc1ccccc1)CN1CCN(c2ccccc2)CC1 (configuration not stated) | 22.7 | -46.2 | 24.0 | 44.0*
COc1ccccc1-c1nc2c3c(C)c(C)n(CCCN(C)C)c3ncn2n1 | -14.9 | -19.1 | -10.9 | -92.3
CC1(C)CS(=O)(=O)N(c2cccc(C(=O)N3CCN(c4ncccn4)CC3)c2)C1=O | 0.9 | -0.2 | 6.2 | 15.2
CCOc1ccccc1NC(=O)Cn1c(=O)n(CCC(=O)NCc2ccc3c(c2)OCO3)c(=O)c2sccc21 | 60.5* | 53.6* | x | x
COc1ccc(Cn2nc(-c3ccccc3)cc2-c2ccccc2O)cc1 | 11.9 | 14.2 | 20.6 | 43.4*
COc1ccc(NS(=O)(=O)c2cc(NC(=O)CCc3nc4ccccc4s3)ccc2C)cc1 | 59.6* | 22.1 | -2.3 | 35.2*
CCOC(=O)c1ccc(NC(=O)Cn2c(=O)n(CC(=O)NCc3ccco3)c(=O)c3ccccc32)cc1 | 41.2* | 10.9 | 27.6 | 59.2*
COc1ccc(NCc2nc3ccccc3n2Cc2ccccc2)cc1 | 64.4* | 89.9* | 9.1 | -30.0
COc1cccc(Nc2nc(NCCc3ccccc3)nc3c2cnn3C)c1 | -0.4 | -3.4 | -5.1 | -35.9
CCOc1ccc(CCNC(=O)CCC(=O)Nc2ccc3nc(N4CCN(C)CC4)cc(C)c3c2)cc1OCC | 28.0 | 8.6 | 10.8 | 54.3*
Cc1ccc(Cn2c(=O)c3ncccc3n(CC(=O)NCc3ccc(F)cc3)c2=O)cc1 | 76.6* | 81.4* | 78.4* | 84.0*
O=C(Cn1c(=O)c2sccc2n(CC(=O)NCCC2=CCCCC2)c1=O)NCc1ccccc1Cl | 47.6* | 16.8 | x | x
COc1ccc(NC(=O)N2CCN(C3=CC4=NC(C)CN4C=N3)CC2)cc1 (configuration not stated) | -0.3 | -18.9 | -3.3 | 5.2
C[C@]12C(=O)N(c3ccc(C(=O)NCc4ccc(F)cc4)cc3)C(=O)N1CCc1c2[nH]c2ccccc12 | 34.6* | 22.7 | 15.4 | 52.0*
N#Cc1cc2c(=O)n3ccccc3nc2n(C2CCS(=O)(=O)C2)c1=O (configuration not stated) | -168.9 | -115.2 | -247.8 | -489.9
CC(=O)Nc1ccc(C(=O)N2CC[C@H]3COC(=O)N(C)[C@@H]3C2)cc1 | 1.5 | 0.0 | 3.0 | 24.6
Cc1c(C(=O)O)c(O)cc2c1C(=O)c1c(O)cccc1C2=O | 10.1 | -296.6 | 0.0 | -204.6
CCn1nnc2cc(C(=O)N(Cc3ccccc3F)C3CC3)ccc21 | -21.4 | -15.1 | -23.4 | -104.6
Cc1ccccc1NC(=O)c1oc2ccc3c(c2c1C)C(=O)CC1(CCCC1)O3 | -8.2 | 3.0 | -39.2 | -126.9
CC(C)n1cc(CN2CCC(C(=O)Nc3cccc(-c4cccc(Cl)c4)c3)CC2)cn1 | -11.8 | -5.5 | 18.3 | 2.8
CCOc1ccc(NC(=O)COc2ccccc2OC)c2cccnc12 | 25.5 | 32.8* | -6.0 | -26.9
O=C(Cn1c(COc2ccccc2)nc2ccccc21)Nc1ccc(N2CCOCC2)cc1 | 8.2 | 33.5* | 7.8 | 22.5
Cc1c(Cl)cccc1NC(=O)c1ccc(-c2cncnc2)nc1 | -143.0 | -20.0 | -103.4 | -434.8
COCCCn1c(C(=O)Nc2cccc(OC)c2)cc2c(=O)n3cccc(C)c3nc21 | 12.4 | -10.7 | -10.2 | -79.5
O=C1NC2(CCCc3ccccc32)C(=O)N1Cc1csc(-c2ccccc2)n1 (configuration not stated) | 0.1 | -0.3 | 15.2 | 3.3
